# In the library only some 0.4% were active in any assay of this set; here they are far more common.
# GAA spleen mod: lysosomal alpha-glucosidase (human) modulation; P10253; human spleen homogenate, 4-MU-alpha-glucoside fluorescence; Potency, µM (series often up to 79.9 µM), usual class: inhibitors; 0.006% of 240,000 active; AID 2112
#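 AC50 values come from Hill-equation fits of concentration-response data, normalized to no-enzyme and full-activity controls. Enzyme source: 1 ug human spleen homogenate; 1 mM fluorogenic 4-MU glucoside, pH 5.0 citrate buffer, 37 C, 40 min.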
# aGal spleen mod: inhibits or activates alpha-galactosidase in human spleen homogenate; P06280; human spleen homogenate, 4MU-alpha-Gal fluorescence, 40 min; Potency, µM (titrated, usually from 80 µM), actives largely listed as inhibitors; 0.008% of 240,000 active; AID 2107
#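 Inhibition or activation of alpha-galactosidase in human spleen homogenate is scored by 4-MU fluorescence after 40 min at 37C, pH 5.0, with 1 mM substrate. AC50s come from concentration-response fitted to the Hill equation.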
# GLA inh pH 4.5: blocks human alpha-galactosidase A at pH 4.5. P06280. purified enzyme, 4-MU-alpha-Gal fluorescence, pH 4.5. activity change, negative = inhibition, % at 105 µM. 230,000 tested, under 10 active
# Target sequence (P06280 whole entry, looked up): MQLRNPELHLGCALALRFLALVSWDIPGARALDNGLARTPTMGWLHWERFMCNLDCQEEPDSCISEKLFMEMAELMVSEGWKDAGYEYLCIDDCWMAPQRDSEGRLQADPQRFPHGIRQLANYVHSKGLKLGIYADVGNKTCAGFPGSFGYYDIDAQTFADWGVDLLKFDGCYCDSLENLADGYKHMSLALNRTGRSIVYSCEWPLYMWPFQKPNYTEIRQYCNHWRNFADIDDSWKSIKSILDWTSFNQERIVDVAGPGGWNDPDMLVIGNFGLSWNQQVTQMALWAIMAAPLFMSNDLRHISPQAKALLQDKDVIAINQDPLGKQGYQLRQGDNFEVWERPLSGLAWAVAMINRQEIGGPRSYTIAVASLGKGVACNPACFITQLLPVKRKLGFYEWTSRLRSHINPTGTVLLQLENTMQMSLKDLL
# GAA inhib: blocks human lysosomal alpha-glucosidase. 0.005% of 200,000 active. AID 1466. P10253. Potency, µM (series often up to 76.9 µM), usual class: inhibitors. purified human GAA, 4-MU-alpha-glucoside fluorescence
#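 AC50 values come from Hill fits of compound titrations (up to 77 uM) against 4 nM human enzyme. Substrate 4-methylumbelliferyl-alpha-D-pyranoside at 400 uM, pH 5.0 citrate buffer, 20 min room temperature; fluorescence Ex 365/Em 440 after alkaline stop.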
# GAA glycogen: GAA glycogen-cleavage inhibition or activation. recombinant GAA, glycogen substrate, Amplex Red glucose oxidase fluorescence. P10253. Potency, µM (series often up to 76.4 µM), actives largely listed as inhibitors. 0.38% of 300,000 active;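 further: the screen sought inhibitors and activators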
#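 Natural-substrate format: glycogen cleavage by 4 nM human enzyme, glucose read by Amplex Red coupling (Ex 573, Em 610 nm). Normalized to enzyme and no-enzyme controls.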
# Numbers stand for hits; - = inactive; ? = inconclusive; . = no result shown; [ ] = remark or other dose. The call rests on the fitted dose curve; in most records, active means well fitted curve in the direction sought with a large enough effect; inconclusive means small, poorly fitted or top-dose-only effect, or another doubt; inactive means no such curve, though single readings can be large; an effect the other way counts as inactive or inconclusive.
SMILES,GAA spleen mod,aGal spleen mod,GLA inh pH 4.5,GAA inhib,GAA glycogen
CC(C)(C)c1ccc(O)c(N)c1,-,-,-,-,?
O=C(Nc1ccc(S(=O)(=O)N(Cc2ccccc2)c2ccccc2)cc1)c1ccc([N+](=O)[O-])cc1,.,.,.,.,-
CCOC(=O)NC1(NC2CCCCC2)Oc2ccccc2O1,-,-,-,-,8.9µM
CCOc1cc(/C=N/Nc2nn3cnnc3c3ccccc23)ccc1O,-,-,-,.,?
COCCn1c(NC(=S)NC(=O)C23CC4CC(CC(C4)C2)C3)cc(=O)[nH]c1=O,-,-,-,.,-
O=c1oc2ccccc2c(Nc2ccc(O)cc2)c1[N+](=O)[O-],-,-,-,-,3.5µM
Oc1ccc(/C=N/NC(=S)NCc2ccco2)cc1,-,-,-,-,28.2µM
COc1cccc(CNn2c(-c3cccc(C)c3)nc3ccccc3c2=O)c1O,-,-,-,-,31µM
CCCCNc1nc(C)nc2c1nc(-c1ccccc1)n2CCCN(C)C,-,-,-,.,.
O=C1c2ccccc2C(=O)N1Cc1cc(Cl)c(O)c([N+](=O)[O-])c1,.,.,.,.,-
COc1ccc(OC)c(Nc2nc(=O)c3cccnc3s2)c1,-,-,-,?,28µM
CCCCCC(=O)/C=C/C=C\CCCCCCCC(=O)O,-,-,-,.,.
COc1cc(/C=N/Nc2nc3ccccc3[nH]2)cc(OC)c1O,-,-,-,-,20µM
COc1ccc(NC2CC(=O)NC2=O)cc1 (centres undefined),-,-,-,-,11µM
CCC(CC)c1nn2c(=O)cc(COc3ccc(NC(=O)c4cccc(C)c4)cc3)nc2s1,.,.,.,.,-
COc1ccccc1N/N=C/c1c(CO)cnc(C)c1O,-,-,-,-,3.2µM
CCOC(=O)c1cccc(NC(=O)Nc2ccc3c(c2)N(C)C(=O)c2ccccc2S3)c1,.,.,.,.,-
O=C(CSc1nc2ccccc2n1CCc1ccccc1)c1ccc(O)c(O)c1,-,-,-,-,4µM
COc1ccc(-n2nnnc2C2CCN(S(=O)(=O)c3cc(Cl)ccc3OC)CC2)cc1,.,.,.,.,-
O=C(NNS(=O)(=O)c1ccccc1)c1cc2cc3ccccc3nc2s1,-,-,-,-,22.4µM
COc1ccc2[nH]cc(CCNc3ncnc4ccc(-c5ccccc5C#N)cc34)c2c1,-,-,-,.,.
Cc1ccc(CNCc2ccccc2Cl)s1,.,.,.,.,-
O=C(CN1CC(=O)Oc2ccccc21)NCc1ccco1,-,-,-,-,7µM
O=C(CSc1nc2ccccc2o1)N/N=C/c1ccc(O)c(O)c1,-,-,-,.,?
COc1ccc(O)c(CNn2c(-c3ccc(Br)cc3)nc3ccccc3c2=O)c1,-,-,-,-,-
O=C(NCCc1ccccc1)c1ccc2c(c1)CCN2S(=O)(=O)c1ccccc1,.,.,.,.,-
C/C(CC(=O)Nc1cc(Cl)ccc1Cl)=N\NC(N)=S,-,-,-,-,9.9µM
Cc1cc(O)c(NC(=O)c2ccco2)cc1C,-,-,-,-,11.2µM
